Bioassay records (PubChem)
This is a sample that favours compounds with a hit; in the whole collection about 1.8% have one here.
p53ts 39C tox – qHTS Screen for Compounds that Selectively Target Cancer Cells with p53 Mutations: Cytotoxicity of p53ts Cells at the Nonpermissive Temperature; H1299-p53A138V viability at 39C, ATP luminescence, 24 h; Potency, µM (top dose mostly 46.1 µM), inactives show top-dose activity change, negative = cell killing, hits mostly cytotoxic; 130,000 tested, 1.5% active; AID 902, 2007; further: on the % scale 0 is the no-effect control and ±100 the full control effect; nearly all actives have a fitted effect of over 55% in size
Peg3 imprint – qHTS Assay for Compounds that Induce Erasure of Genomic Imprints; mouse ES Peg3-LacZ reporter, beta-gal luminescence, 40 h; AID 1948, 2009; 110,000 tested, 0.02% active; Potency, µM (top dose mostly 60.7 µM), without a hit: at the top dose activity change, positive = activation, actives largely listed as activators
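Gelatin-coated wells received 300 freshly trypsinized female ES cells with a Peg3LacZ-Neo reporter on the maternal allele, then incubated 40 hours at 37C. BetaGlo was added for 5 minutes at room temperature before a single luminescence read.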
p53ts 32C kill – qHTS Screen for Compounds that Selectively Target Cancer Cells with p53 Mutations: Cytotoxicity of p53ts Cells at the Permissive Temperature | H1299-p53A138V at 32C, ATP luminescence viability, 24 h | Potency, µM (titrated, usually from 46.1 µM), for inactives: top-dose activity change, negative = cytotoxicity, most hits filed as cytotoxic | 130,000 tested, 0.93% active;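 further: 0% = DMSO and -100% = full killing by reference compound; nearly all actives have a fitted effect of over 55% in size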
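ATP-content luminescence (ATPlite) read-out after 24 h compound exposure at 32C in H1299-p53A138V cells (600/well). Tested up to 46 uM. Normalized to DMSO (0%) and 100 uM tamoxifen (100% killing); Hill-fit AC50.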
The depositor's hits bear a star; ? = inconclusive; . = not tested or not shown; [ ] = remark or other dose. The call rests on the fitted dose curve; in most records, active means well fitted curve in the direction sought with a large enough effect; inconclusive means small, poorly fitted or top-dose-only effect, or another doubt; inactive means no such curve, though single readings can be large; an effect the other way counts as inactive or inconclusive. Potency means the concentration at half of the fitted maximal effect.

SMILES	p53ts 39C tox	Peg3 imprint	p53ts 32C kill
CS(=O)(=O)Nc1ccc(-c2nc3ccccc3s2)cc1	2µM*	-69%[10.9 µM]	4µM*
Cc1cccc(OCCCn2c(CCNC(=O)C(C)(C)C)nc3ccccc32)c1	-6%	-7%[10.9 µM]	2%
CCCc1oc2ccc(NS(=O)(=O)c3ccc(OC)cc3)cc2c1C(=O)OCC	?	-23%[10.9 µM]	-2%
Cc1ccccc1NS(=O)(=O)c1ccc2[nH]c3c(c2c1)CCCCC3	25µM*	19%[10.9 µM]	9%
O=C(COc1ccc(Cl)cc1Cl)Nc1ccc(Cl)cn1	5µM*	-62%	5µM*
CCc1ccc2oc(-c3cc(NC(=O)c4cccs4)ccc3Cl)nc2c1	1%	-16%[10.9 µM]	-20%
COc1ccc(-c2nnc(Nc3nc4c(OC)cccc4s3)o2)cc1	13µM*	-19%	?
O=C(Nc1nc2c(s1)CCCC2)c1cc(-c2ccc3c(c2)OCO3)nc2ccccc12	-6%	.	.
COC(=O)C1=C(NC(=O)c2cccc(OC)c2)CCS1	-12%	-26%	-6%
COC(=O)CNC(=O)C1(CC(C)C)C=CCN1C(C)=O (stereo not drawn)	-4%	-33%	-6%
Cc1ccc(NC(=O)/C=C\C(=O)N(c2ccc(C(C)C)cc2)C(C(=O)NCc2ccco2)c2ccc(F)cc2)cc1 (stereo not drawn)	-10%	-19%[10.9 µM]	19%
COc1cc(C(=O)Nc2ccc3c(c2)OCCO3)ccc1OC(C)C	?	-25%	?
O=C(Cn1ncc2c3ccccc3n(Cc3ccccc3)c2c1=O)NCCc1ccc(Cl)cc1	13µM*	-19%[10.9 µM]	-11%
Cc1ccccc1NC(=O)CSc1nc2ccccc2c2nc(CCn3c(C)nc4ccccc43)nn12	-21%	15%[10.9 µM]	3%
COc1cccc(NC(=O)c2sc3nc4n(c(=O)c3c2C)CCC4)c1	-19%	-13%[10.9 µM]	?
Cc1ccc2nc(/C(C#N)=C/c3cccc(Br)c3)[nH]c2c1	-25%	-13%[10.9 µM]	?
COc1nc(C)ccc1-c1noc(-c2ccccn2)n1	10µM*	-76%	10µM*
CCSC1=NC2(CCN(C(=O)NC3CCCCC3)CC2)N=C1c1ccc(C)c(C)c1	-6%	-8%[10.9 µM]	14%
COc1ccc(N2CCN(C(=O)c3cc4cc5ccc(Cl)cc5nc4o3)CC2)cc1	9%	-6%[10.9 µM]	-5%
Cc1ccc(CNC(=O)c2ccc(NC(=O)c3nsc4ccccc34)cc2)cc1	-21%	-8%[10.9 µM]	-8%
COc1cc(C2c3c(-c4ccccc4O)n[nH]c3C(=O)N2Cc2ccco2)ccc1OCC(C)C (stereo not drawn)	20µM*	-7%[10.9 µM]	?
O=C(CSc1c2c(nc3cc(Cl)ccc13)CCCC2)NCc1ccccc1Cl	?	-14%[10.9 µM]	-5%
O=C(O)c1ccc(NC(=O)c2cc3ccccc3o2)cc1	10µM*	-41%[10.9 µM]	7.9µM*
CCOc1ccc(OCc2cccc(C(=O)O)c2)cc1	2µM*	-95%	2.5µM*
Cc1ccc(S(=O)(=O)OCC(=O)O)cc1	-14%[9.22 µM]	0%[10.9 µM]	0%[9.22 µM]
SMILES	p53ts 39C tox	Peg3 imprint	p53ts 32C kill
O=C(O)/C=C\C(=O)Nc1ccccn1	-1%[9.22 µM]	-14%[10.9 µM]	-7%[9.22 µM]
CN[C@]1(C)[C@@H]2CC[C@@H](C2)C1(C)C	11%	.	-14%
Cn1cc(-c2cc3n(n2)CCC(=O)N3CCCC(=O)NCc2ccccc2)c2ccccc21	-12%	7%[10.9 µM]	1%
CCOc1ccccc1C(=O)Nc1ccc2nc3c(c(Nc4ccc(OC)c(OC)c4)c2c1)CCCC3	?	-15%[10.9 µM]	?
Cc1ccccc1OCCCn1c(CCNC(=O)C2CCCCC2)nc2ccccc21	16µM*	-9%[10.9 µM]	-11%
Cc1ccn2c(CCc3nnc4cc(C)ccn34)nnc2c1	5%[9.22 µM]	-6%[10.9 µM]	1%[9.22 µM]
O=C(Nc1ccccc1)c1ccccc1O	-22%	-48%	?
CC(C)COc1ccc(C(=O)Nc2onc3c2CCCC3)cc1	16µM*	-27%[10.9 µM]	?
CCc1cc2c(=O)c(-c3ccc4c(c3)OCCO4)coc2cc1OC(=O)c1ccco1	7.9µM*	-37%	5µM*
O=C(CSc1nc2c([nH]c3ccccc32)c(=O)n1-c1ccc(Cl)cc1)NC1CCCCC1	10µM*	-11%[10.9 µM]	4%
CN(Cc1ccccc1)C(=O)c1cccc(NC(=O)c2nsc3ccccc23)c1	10µM*	-20%[10.9 µM]	?
Cc1ccc(-c2nc3ccccc3[nH]2)s1	13µM*	-91%	13µM*
N#Cc1c(NC(=O)c2nc3ncccn3n2)sc2c1CCCCC2	13µM*	-12%	13µM*
Cc1c(C(=O)N(Cc2ccccc2F)C2CCS(=O)(=O)C2)oc2ccccc12 (stereo not drawn)	8%	-9%[10.9 µM]	3%
COC(=O)C/C=C\[C@@H](C)[C@@H](/C=N\OC[C@@H](C)[C@H](OCc1ccccc1)C(C)C)NS(=O)(=O)c1ccc(C)cc1	2%[9.22 µM]	.	1%[9.22 µM]
COCCn1c(=O)c(-c2cc(F)cc(F)c2)nc2cnc(Oc3cccc(Cl)c3)nc21	-7%	.	-12%
CCCN(CCC)CCNC(=O)Cn1cnc2sc(C)c(S(=O)(=O)N3CCN(c4ccccc4OC)CC3)c2c1=O	3%	-14%[10.9 µM]	3%
CC(=O)C=NCC(=O)O	3%[9.22 µM]	-3%[10.9 µM]	2%[9.22 µM]
COc1ccc(-c2[nH]nc3nc(-c4cc(OC)c(OC)c(OC)c4)cc(C(=O)O)c23)cc1	?	-13%[10.9 µM]	-17%
CCN(c1ncnc2c1cnn2-c1cccc(Cl)c1)C1CCCCC1	?	-14%[10.9 µM]	?
Cn1nnc(NC(=O)c2ccc(C(C)(C)C)cc2)n1	7.9µM*	-38%	10µM*
O=C(CSc1ncccc1-c1nc2ccccc2[nH]1)NCc1ccco1	-15%	-45%	-11%
NCCCCCCCCCCNS(=O)(=O)c1cccc2c(Cl)cccc12	16µM*	-24%	25µM*
CC(CNC(=O)c1ccc(Cn2c(SCc3ccccc3)nc3cccnc32)cc1)c1ccccc1 (stereo not drawn)	.	.	-28%
Cc1nn(C(=O)c2cccc(Cl)c2)c(C)c1S(=O)(=O)N1CCOCC1	-5%	-10%[10.9 µM]	-5%
SMILES	p53ts 39C tox	Peg3 imprint	p53ts 32C kill
COCc1cc(C)nc2sc3c(c12)NC(c1ccccc1C(=O)O)N(c1cccc(C(F)(F)F)c1)C3=O (stereo not drawn)	1%	20%[10.9 µM]	0%
COc1cccc(C(=O)NC2=NCCS2)c1	?	-71%	16µM*
O=C(N/N=C/c1ccccn1)c1cc(-c2ccc3ccccc3c2)n[nH]1	-22%	.	.
O=C1c2ccccc2C(=O)c2c1ccc(O)c2O	-13%	-43%	-2%
CC(O)/C=C/c1ccc2ccccc2n1 (stereo not drawn)	?	-53%	25µM*
Cc1cccc(-c2nc(Cn3c(SCc4cccc(C(F)(F)F)c4)nc4ccncc43)c(C)o2)c1	10µM*	6%[10.9 µM]	-7%
CCCOc1cccc(C(=O)Nc2cccc(NC(=O)c3ccc(Cl)cc3Cl)c2)c1	1%	4%[10.9 µM]	0%
